About 79,000 compounds went through this panel and 15% of them were active in at least one assay; those are over-represented in the sample as a whole. A number with no mark means an inactive call. The source made the active and inactive calls. No stated cut-off is given here; in the data, active means growth inhibition above about 70%; inactive means the rest.
Key:
[1] = NCI Yeast Anticancer Drug Screen. Data for the rad50 strain (AID 155);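 further: 0% = growth of vehicle-only cultures of the same strain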; conditions: S. cerevisiae rad50 strain growth inhibition, hits give high values
Procedure, shortened: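 Vehicle-treated cultures provide the reference for the growth inhibition reported for compound-exposed, repair-deficient yeast.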

[2] = NCI Yeast Anticancer Drug Screen. Data for the mec2-1 strain (AID 157); conditions: S. cerevisiae mec2-1 strain, hits give high values
Procedure, shortened: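 Compounds were applied to mec2-1 yeast cells. Their growth was then compared with that of vehicle-treated cultures to give growth inhibition.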

[3] = NCI Yeast Anticancer Drug Screen. Data for the sgs1 mgt1 strain (AID 161);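 further: 0% = growth of cultures given vehicle only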; conditions: S. cerevisiae sgs1 mgt1 strain, hits give high values
Procedure, shortened: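 Percent growth inhibition was derived by comparing compound-exposed mutant yeast with vehicle-exposed cultures. The strain carries alterations in DNA damage repair.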

[4] = NCI Yeast Anticancer Drug Screen. Data for the cln2 rad14 strain (AID 165);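 further: 0% = growth equal to vehicle treated cultures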; conditions: S. cerevisiae cln2 rad14 strain, hits give high values
Procedure, shortened: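 Strain: cln2 rad14 yeast, altered in cell cycle control and DNA damage repair. Read-out: growth inhibition vs vehicle.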

[5] = NCI Yeast Anticancer Drug Screen. Data for the bub3 strain (AID 167); conditions: S. cerevisiae bub3 mutant strain, hits give high values
Procedure, shortened: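 Mutant yeast screening strain plus compound; vehicle-treated cultures serve as the 0% inhibition reference.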

[6] = NCI Yeast Anticancer Drug Screen. Data for the mlh1 rad18 strain (AID 175); conditions: S. cerevisiae mlh1 rad18 strain growth inhibition, hits give high values
Procedure, shortened: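 A repair-deficient yeast strain is exposed to test compound, and growth is scored relative to vehicle-treated controls.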

[7] = at 5.0 µM (retest, dose inferred, filed as 0.5)
[8] = at 50.0 µM (retest, dose inferred, filed as 5.0)

Compound | growth inhibition [1, 7] | growth inhibition [1, 8] | growth inhibition ([1]; at 50.0 µM) | growth inhibition [2, 7] | growth inhibition [2, 8] | growth inhibition ([2]; at 50.0 µM) | growth inhibition [3, 7] | growth inhibition [3, 8] | growth inhibition ([3]; at 50.0 µM) | growth inhibition [4, 7] | growth inhibition [4, 8] | growth inhibition ([4]; at 50.0 µM) | growth inhibition [5, 7] | growth inhibition [5, 8] | growth inhibition ([5]; at 50.0 µM) | growth inhibition [6, 7] | growth inhibition [6, 8] | growth inhibition ([6]; at 50.0 µM)
COC1OC(COC(C)=O)C(OC(C)=O)C(OC(C)=O)[CH]1[Hg][I] (configuration not stated) | 99% (active) | 99% (active) | 99.2% (active) | 99% (active) | 99% (active) | 99.6% (active) | 100% (active) | 100% (active) | 99.6% (active) | 99% (active) | 99% (active) | 98.9% (active) | 99% (active) | 99% (active) | 99.3% (active) | 99% (active) | 99% (active) | 99.2% (active)
CCNC(=O)O/N=C1/C=C2CC[C@@H]3C(CC[C@@]4(C)C3CC[C@@H]4OC(=O)NCC)[C@@]2(C)CC1 (some centres not stated) | 94% (active) | 66% | 97.8% (active) | 97% (active) | 45% | 98.1% (active) | 97% (active) | 72% (active) | 97.5% (active) | 96% (active) | 14% | 96.2% (active) | 93% (active) | 58% | 97.2% (active) | 97% (active) | 69% | 97.5% (active)
CC(=O)[O][Hg][c]1ccccc1N | 36% | 60% | 91.6% (active) | 36% | 64% | 93.8% (active) | 99% (active) | 99% (active) | 93.7% (active) | 46% | 99% (active) | 92% (active) | 99% (active) | 98% (active) | 92.1% (active) | 22% | 35% | 91.7% (active)
O=C(c1ccccc1)c1c(CC(O)c2ccncc2)n(C(=O)c2ccccc2)c2ccccc12 (configuration not stated) | 18% | 95% (active) | 94% (active) | -2% | 96% (active) | 92.5% (active) | 8% | 97% (active) | 92.2% (active) | 18% | 96% (active) | 82.7% (active) | -3% | 98% (active) | 92.2% (active) | 19% | 95% (active) | 93.8% (active)
CC(CN1CCCCCCC1)C(C#N)(c1ccccc1)c1ccccc1 (configuration not stated) | 4% | 47% | 66.1% | 3% | 39% | 47.6% | 19% | 74% (active) | 67.5% | 6% | 46% | 84.1% (active) | 9% | 68% | 55.4% | 10% | 55% | 70.3% (active)
CCCCC(CC)CNP(=S)(NCC(CC)CCCC)NCC(CC)CCCC (configuration not stated) | -3% | 37% | 58.9% | -3% | 30% | 9.55% | -4% | 27% | 6.25% | -2% | 20% | 35.8% | -5% | 37% | 13.4% | -5% | 33% | 69.1%
CC(=O)C1C2c3ccccc3C(c3ccccc32)C1C (configuration not stated) | 3% | 55% | 77.6% (active) | -7% | 52% | 10.4% | -2% | 62% | 65% | -85% | 63% | 30.5% | -9% | 71% (active) | 45.1% | -1% | 53% | 69.5%
CN(C)c1ccc(C2N(Cc3ccc(N(CCCl)CCCl)cc3Cl)CCCN2Cc2ccc(N(CCCl)CCCl)cc2Cl)cc1 | 1% | 97% (active) | 93.5% (active) | -12% | 98% (active) | 90.9% (active) | 1% | 98% (active) | 99% (active) | 1% | 97% (active) | 15.8% | -1% | 97% (active) | 93.8% (active) | 6% | 98% (active) | 95.2% (active)
CCOC(=O)C1=C(C)NC(=O)NC1c1ccc(N(CCCl)CCCl)cc1Cl (configuration not stated) | 6% | 78% (active) | 38.6% | 46% | 59% | 44.1% | -3% | 34% | 24.9% | -8% | 74% (active) | -10.8% | 13% | 97% (active) | 92.6% (active) | 3% | 88% (active) | 78.5% (active)
